Measurements from publication PMC4336329 (PLoS ONE, 2015).
About 14,000 (4.5%) of roughly 310,000 compounds showed an effect of 50% or more. The effect is printed as a negative number. The full list was thinned out, with strong results kept by preference.

The compounds below were run against human ether-à-go-go-related gene (hERG) potassium channel (human, UniProt Q12809) (assay: primary screen, population patch clamp on CHO cells stably expressing hERG; higher = less effect of the substance).
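Further: peak tail current of the secondary pulse compared with the same well before compound.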

Chain of human ether-à-go-go-related gene (hERG) potassium channel (Q12809 whole entry, looked up): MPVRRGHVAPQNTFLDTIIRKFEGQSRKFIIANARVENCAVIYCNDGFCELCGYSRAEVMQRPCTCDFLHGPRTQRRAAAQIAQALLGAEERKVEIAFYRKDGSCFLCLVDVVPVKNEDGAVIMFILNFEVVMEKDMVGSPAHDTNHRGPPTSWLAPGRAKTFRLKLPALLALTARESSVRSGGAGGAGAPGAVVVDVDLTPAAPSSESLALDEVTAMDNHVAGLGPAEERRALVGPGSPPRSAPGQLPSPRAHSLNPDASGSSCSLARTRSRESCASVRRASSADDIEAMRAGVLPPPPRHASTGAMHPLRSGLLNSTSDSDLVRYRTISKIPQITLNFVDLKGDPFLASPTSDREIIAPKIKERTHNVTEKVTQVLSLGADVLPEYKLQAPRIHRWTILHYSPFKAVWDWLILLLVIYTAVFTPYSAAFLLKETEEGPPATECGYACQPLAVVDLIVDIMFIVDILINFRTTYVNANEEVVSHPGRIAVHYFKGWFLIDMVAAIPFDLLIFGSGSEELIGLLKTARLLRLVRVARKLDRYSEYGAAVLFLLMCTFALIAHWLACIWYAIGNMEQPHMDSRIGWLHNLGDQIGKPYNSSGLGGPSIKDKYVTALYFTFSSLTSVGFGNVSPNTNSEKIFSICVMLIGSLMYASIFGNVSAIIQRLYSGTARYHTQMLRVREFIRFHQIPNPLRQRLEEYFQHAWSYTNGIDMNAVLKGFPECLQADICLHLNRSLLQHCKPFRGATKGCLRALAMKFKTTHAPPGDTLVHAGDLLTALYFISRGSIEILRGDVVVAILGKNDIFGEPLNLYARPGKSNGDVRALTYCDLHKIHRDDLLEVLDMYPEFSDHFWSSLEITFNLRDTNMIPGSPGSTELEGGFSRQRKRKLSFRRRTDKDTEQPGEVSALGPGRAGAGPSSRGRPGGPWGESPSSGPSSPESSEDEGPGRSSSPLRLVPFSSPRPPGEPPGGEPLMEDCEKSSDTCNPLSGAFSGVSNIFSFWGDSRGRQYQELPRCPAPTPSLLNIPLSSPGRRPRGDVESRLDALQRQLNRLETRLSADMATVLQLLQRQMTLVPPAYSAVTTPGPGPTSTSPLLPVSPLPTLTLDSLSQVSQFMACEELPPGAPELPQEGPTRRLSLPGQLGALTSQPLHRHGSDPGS

| Structure (SMILES) | hERG current change (%, negative = inhibition) at 10uM [%] |
| --- | --- |
| COc1ccc(N2CC(O)(c3ccc(F)cc3)[N+]3=C2CCCC3)cc1.[Br-] (stereo not drawn) | -3.37 |
| Cn1cc(C(=O)c2ccccc2)cc1-c1nc2ccccc2n1C | -41.9 |
| COc1ccc(-n2ncc3c2CC(C)(C)CC3NC(=O)c2oc(C)cc2C)cc1 (stereo not drawn) | 15.2 |
| Cc1ccccc1NC(=S)N(CCN1CCCCC1)Cc1ccco1 | -30.2 |
| CCn1c(=O)c(C(=O)CN(C)Cc2ccc(F)cc2)c(N)n(Cc2ccccc2)c1=O | -71 |
| COc1cccc(CN(C)CC(=O)NCc2ccccc2Cl)c1 | -5.14 |
| CCOc1cccc(-c2c(C(=O)N/N=C/c3cccnc3)nnn2-c2nonc2N)c1 | -54 |
| CN1CCc2c1nc1ccccc1c2N.O=C(O)c1cc([N+](=O)[O-])ccc1Cl | -9.41 |
| COc1ccc(C(=O)NC(C)c2nnc(SCC(=O)Nc3nc4ccccc4s3)n2C)cc1 (stereo not drawn) | -59.4 |
| O=C(NCCO)c1nc(NCCO)c2ccccc2n1 | 10.3 |
| Cc1sc2nc(CN3CCN(c4ccc(O)cc4)CC3)[nH]c(=O)c2c1C | 14.4 |
| COc1ccc(C(=O)NCC(=O)OCC(=O)Nc2cccc(S(=O)(=O)N3CCCC3)c2)cc1 | -15.8 |
| CC1=Nc2ccccc2N=C(NC(=O)CSC(=S)N2CCN(C)CC2)C1c1ccccc1 (stereo not drawn) | -24.2 |
| COc1ccc(N2CCN(c3nc(Nc4ccc(C)c(F)c4)nc(N4CCCC4)n3)CC2)cc1 | 8.35 |
| CC(C)CCOP(N)(=O)Oc1ccccc1Cl (stereo not drawn) | 18.1 |
| Cc1sc2ncnc(N3CCC(C(=O)Nc4ccc(C#N)c(Cl)c4)CC3)c2c1C | -7.2 |
| CCCCNC(=O)N1CCCN(c2ccc(C#N)cn2)CC1 | -49.8 |
| CC(=O)c1c(N2CCN(Cc3ccccc3)CC2)[nH]c(-c2ccccc2)nc1=S | 2.17 |
| CCOc1cc2nc(-c3ccc(OC)c(OC)c3)nc(N3CCOCC3)c2cc1OC | -15.5 |
| COc1cccc(S(=O)(=O)N2CCN(c3ccccc3F)CC2)c1 | -6.35 |
| CCN1CCN(CC(=O)N2N=C(c3cccs3)CC2c2ccc(OC)cc2)C(=O)C1=O (stereo not drawn) | -8.83 |

| Structure (SMILES) | hERG current change (%, negative = inhibition) at 10uM [%] |
| --- | --- |
| Cc1nn(-c2ccccc2)c(C)c1NC(=O)COc1ccc(C#N)cc1 | -36.9 |
| CCN(CC)S(=O)(=O)N1CCC(C(=O)NCc2ccc(C)cc2)CC1 | -16.9 |
| O=C1CCN(Cc2ccc(Br)cc2)CCN1[C@H](CO)c1ccccc1 | -3.45 |
| C(=N\Nc1nc(N2CCOCC2)nc(N2CCOCC2)n1)/c1cccnc1 | -12.1 |
| C[n+]1c2n(c3ccccc31)N=C(c1ccc(Cl)cc1)CS2.[Br-] | -69 |
| CCCCCCCNC1=CC(=O)CC(c2ccccc2)C1 (stereo not drawn) | -81.3 |
| COc1ccc(C(=O)Oc2c(C)occc2=O)cc1OC | 9.93 |
| CCC1c2ccc(C)n2CCN1C(=O)Nc1ccccc1OC (stereo not drawn) | 9.92 |
| CC1=NN(C(=O)c2ccc(Cn3cc(Br)c([N+](=O)[O-])n3)o2)C(O)(C(F)(F)F)C1 (stereo not drawn) | -16.6 |
| Nc1nc(SCc2ccc(Cl)cc2)ns1 | -7 |
| COc1cccc(OCC(O)CN2CCC(Cc3ccccc3)CC2)c1.Cl (stereo not drawn) | -70.4 |
| N#Cc1nc(-c2ccc(OCc3ccccc3)cc2)oc1N1CCOCC1 | 10.4 |
| Cc1cc(C)n2cc(CSc3nnnn3-c3ccccc3C)nc2n1 | -58.3 |
| O=C(Cn1cc2c(n1)CCCC2)Nc1ccccc1Br | 1.06 |
| C/C(=N\OCC(=O)Nc1cc(C)cc(C)c1)c1ccc2c(c1)OCCO2 | -13 |
| CC1C2CC(C(CN(C)C)/C2=N/O)C1(C)C (stereo not drawn) | -9.04 |
| COc1ccccc1N1CCN(S(=O)(=O)c2ccc(-n3cnnn3)c(C)c2)CC1 | -13.7 |
| CN1C(=O)Cc2cc(S(=O)(=O)N3CCN(c4cccc(Cl)c4)CC3)ccc21 | 15.3 |
| CCN1CCN(C(=S)Nc2cccc(C(F)(F)F)c2)CC1 | -7.79 |
| COC(=O)/C(=C\Nc1ccccc1N)c1ncc(C(F)(F)F)cc1Cl | 3.74 |
| CCOc1ccc(NC2=C(Cl)C(=O)N(Cc3ccccc3)C2=O)cc1 | -0.258 |

| Structure (SMILES) | hERG current change (%, negative = inhibition) at 10uM [%] |
| --- | --- |
| CC(C)Oc1ccc(C(=O)Nc2ccc(N3CCCCC3)cc2)cc1 | -2.32 |
| Cc1cccc(NS(=O)(=O)c2ccc(C)c(C(=O)NCC(c3ccccc3)N(C)C)c2)c1 (stereo not drawn) | -14.2 |
| COc1cccc(N2CCN(CC(=O)Nc3ccc(-n4cnnn4)cc3)CC2)c1 | 7.28 |
| CCOc1ccccc1N1CC(C(=O)N(Cc2nnc(-c3ccccc3Cl)o2)C2CC2)CC1=O (stereo not drawn) | -16.8 |
| O=C(NCCC1=CCCCC1)c1c(O)nc2ccccn2c1=O | 0.215 |
| CC(C)(C)c1ccc(OCCOCCn2cnc3ccccc3c2=O)cc1 | -36.8 |
| CC(=O)c1c(C)[nH]c(C(=O)OCc2ccccc2)c1C | -3.71 |
| NC(=O)C1(N2CCCCC2)CCN(Cc2ccc(F)cc2)CC1 | -6.92 |
| Cc1cc(C)n(CC(C)NCc2cn[nH]c2-c2ccc(C)c(C)c2)n1 (stereo not drawn) | -35.7 |
| CN(CC1CCCN(CCc2cccc(C(F)(F)F)c2)C1)C(=O)c1ccco1 (stereo not drawn) | -69.2 |
| CSc1cccc(N2CC(C(=O)NCCN3C(=O)S/C(=C\c4cccnc4)C3=O)CC2=O)c1 (stereo not drawn) | -68.3 |
| CC(=O)N1N=C(c2cccs2)CC1c1cccs1 (stereo not drawn) | 5.99 |
| CC(C)Cn1c(N)c(C(=O)COC(=O)c2ccc([N+](=O)[O-])o2)c(=O)n(C)c1=O | -69.5 |
| Cn1cccc1/C=C1\SC(=O)N(c2ccc(O)cc2)C1=O | 0.777 |
| O=C(/C=C/c1ccccc1)N1CCC(N2CCC(C(=O)N3CCOCC3)CC2)CC1 | -23.4 |
| COc1ccc2nc(C)cc(N3CCN(c4ccccc4)CC3)c2c1 | -66.7 |
| CCN(CC)CCN(Cc1cc2ccc(C)cc2[nH]c1=O)C(=O)Nc1ccc(Cl)cc1 | -77.6 |
| O=C(O)CCC(=O)c1ccc2c(c1)OCCO2 | 1.89 |
| NC(=O)COC(=O)CSc1cccc2cccc(Cl)c12 | 14.8 |
| CCc1ccc(N2CC(C(=O)OCC(=O)Nc3ccc([N+](=O)[O-])cc3)CC2=O)cc1 (stereo not drawn) | -36.9 |
| COc1ccc(Cc2nc3ccc(C(=O)NCCSC)cc3o2)cc1 | 6.36 |

| Structure (SMILES) | hERG current change (%, negative = inhibition) at 10uM [%] |
| --- | --- |
| CC(=O)N1c2ccc(Cl)cc2C2OCCC2C1c1ccco1 (stereo not drawn) | 9.11 |
| Fc1ccc(-c2[nH]ncc2CN2CCN(c3ccc(F)cc3)CC2)cc1 | -44.5 |
| O=C(Oc1c(Br)cc([N+](=O)[O-])cc1Br)c1cccnc1 | 16.7 |
| O=C(CCNC(=O)c1ccc(Br)cc1)Nc1cccc(S(=O)(=O)N2CCCC2)c1 | -32.7 |
| COc1ccc(CN2CC(C(=O)NCCC(C)C)CC2=O)cc1 (stereo not drawn) | 10.5 |
| Cn1c(=O)c2c(SCC(=O)NCc3ccco3)nc(CC(C)(C)C)nc2n(C)c1=O | -57.4 |
| CCCCCCn1cnc2c(oc3nc4c(cc32)CCCC4)c1=O | 5.16 |
| O=C1c2ccccc2N2C(=O)c3ccccc3C2N1Cc1ccco1 (stereo not drawn) | -27.4 |
| COc1ccc(-c2ccc(NC(=O)c3ccco3)cc2)nn1 | 5.79 |
| CC1(C)Cc2c(C#N)c(NCCc3ccccc3)nc(-c3ccco3)c2CO1 | 12.5 |
| Cc1noc(C)c1CCC(=O)N1CCCC(N2CCN(c3ccc(F)cc3)CC2)C1 (stereo not drawn) | -53.4 |
| Cc1cccc(NC(=O)CN2CCN(C(=O)C3CCC3)CC2)c1C | -31.4 |
| CCn1c(COc2ccc(OC)cc2)nc2ccccc21 | -19.8 |
| CCOC(=O)N1CCN(Cc2nc3cc(NC(=O)c4cccs4)ccc3n2C)CC1 | -74.7 |
| O=C1Nc2ccc(S(=O)(=O)N3CCCC3)c3cccc1c23 | -7.57 |
| COc1ccc(CN(C(=O)c2cccs2)C(C(=O)NC2CCCCC2)c2ccc3ncccc3c2)cc1 (stereo not drawn) | -47.9 |
| Cl.c1cncc(CNCCc2c[nH]c3ccccc23)c1 | 4.01 |
| CCn1nnnc1NCc1ccc(N2CCCC2)cc1 | 3.6 |
| N#Cc1ccccc1OCC(=O)NCCNC(=O)COc1ccccc1C#N | -10.1 |
| COc1cc(S(=O)(=O)NCCN2CCOCC2)ccc1-n1cnnn1 | 17.5 |
| CCCCCN(C(=O)CCC(=O)OCC(=O)c1ccc(CCC)cc1)c1c(N)n(CCCC)c(=O)[nH]c1=O | -61.5 |
